Compounds with a hit are over-represented: about 18% of the library has one in this group of screens.
TDP1 cell noCPT – qHTS for Inhibitors of human tyrosyl-DNA phosphodiesterase 1 (TDP1): qHTS in cells in absence of CPT; 15% of 420,000 active; AID 686978, 2013; DT40 Tdp1-/- hTDP1 cells, no CPT, ATP luminescence, 48 h; Potency, µM (series often up to 46.2 µM), without a hit: at the highest dose activity change, negative = growth inhibition, most hits filed as inhibitors; also: potency is read from the fitted curve at half-maximal effect; nearly all actives have a fitted effect of over 55% in size
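No-CPT arm: Tdp1-/-;hTDP1 DT40 cells (400/well) plus compounds, incubated ≥48 hr at 37 °C. Readout CellTiter-Glo luminescence.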
LDHA inh – LDHA (human) enzyme inhibition. purified LDHA, NADH/diaphorase-resazurin fluorescence; stronger effect = lower value. activity change, % (values are at about 110 or 230 µM). 0.15% of 480,000 active. AID 1347041; in the data active = activity change below about -30%; inconclusive = mostly about -25% to -30%;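 also: plate controls were DMSO wells for no effect and wells without enzyme for full effect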
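Human LDH5 at 2 nM final in Tris HCl pH 7.4 with 0.06 mM NADH and 0.2 mM pyruvate, reacted 5 minutes at room temperature. Remaining NADH coupled via diaphorase/resazurin; resorufin fluorescence read at 0 and 20 minutes, normalized to enzyme-free and DMSO wells.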
RORg inh – ROR gamma (mouse) transcription inhibition | 5.4% of 310,000 active | Potency, µM (highest dose often 53.6 µM), inactives show at the highest dose activity change, negative = inhibition, usual class: inhibitors | P51450 | Drosophila S2 Gal4-RORgamma UAS-luciferase reporter, 20 h; also: potency is read from the fitted curve at half-maximal effect; nearly all actives have a fitted effect of over 60% in size
Target sequence (P51450 whole entry, looked up, the tested form may be a part): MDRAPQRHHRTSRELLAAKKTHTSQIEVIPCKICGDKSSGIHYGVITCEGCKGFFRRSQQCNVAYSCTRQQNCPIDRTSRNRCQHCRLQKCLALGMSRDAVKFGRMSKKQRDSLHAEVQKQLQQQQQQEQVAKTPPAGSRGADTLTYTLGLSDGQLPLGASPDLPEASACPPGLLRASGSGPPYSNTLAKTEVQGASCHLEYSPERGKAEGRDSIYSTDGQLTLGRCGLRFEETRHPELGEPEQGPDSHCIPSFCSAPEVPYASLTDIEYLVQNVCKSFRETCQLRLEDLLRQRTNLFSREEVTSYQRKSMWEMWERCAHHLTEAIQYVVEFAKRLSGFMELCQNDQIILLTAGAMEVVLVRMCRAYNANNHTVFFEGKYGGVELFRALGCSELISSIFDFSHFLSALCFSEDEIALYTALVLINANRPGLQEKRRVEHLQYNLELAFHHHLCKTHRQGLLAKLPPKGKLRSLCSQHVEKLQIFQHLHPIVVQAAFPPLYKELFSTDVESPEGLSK
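Stable Schneider cell line, Gal4 DNA-binding domain fused to ROR gamma, UAS-luciferase. Cmpd 1 hr RT → CuSO4 700 uM final → 20 hr RT → luciferase reagent 10 min → luminescence.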
Gal4-VP16 FLuc – Gal4-VP16 reporter inhibition counter-screen; Potency, µM (titrated, usually from 53.6 µM), without a hit: at the highest dose activity, negative = inhibition, most hits filed as inhibitors; 3.5% of 310,000 active; Drosophila S2 Gal4-VP16 UAS-luciferase, luminescence, 20 h;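 also: Gal4-VP16 expression switched on by copper sulfate through the metallothionein promoter; potency is read from the fitted curve at half-maximal effect; nearly all actives have a fitted effect of over 50% in size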
DT40 TDP1 CPT – DT40-hTDP1 cell growth loss with CPT. chicken DT40 Tdp1-/-;hTDP1 cells + 20 nM CPT, ATP luminescence, 48 h. Potency, µM (top dose mostly 46.2 µM), inactives show top-dose activity change, negative = growth inhibition, most hits filed as inhibitors. 12% of 420,000 active; also: potency is read from the fitted curve at half-maximal effect; nearly all actives have a fitted effect of over 55% in size
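Cell growth measured by CellTiter-Glo luminescence after a minimum 48 h, 37 C compound exposure with 20 nM CPT in Tdp1-knockout DT40 cells stably expressing hTDP1, seeded 400/well; qHTS titration format.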
IL1B secr inh – inflammasome signaling inhibition, IL-1 beta readout; 4.7% of 360,000 active; activity change, % at 57.5 µM; THP-1 LPS/ATP IL-1B secretion, AlphaLISA, 16 h; stronger effect = lower value; in the data active = activity change below about -50%; inconclusive = mostly about -30% to -49%
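Secreted IL-1B measured by AlphaLISA bead assay after 16 h compound exposure of THP-1 cells; compounds (final up to 57.5 uM) added 1 h before LPS (250 ng/mL) and ATP (1.25 mM) stimulation; lower signal means less secretion.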
* marks the source's active call; other numbers are inactive results. Unless noted, calls follow the shape of the dose curve; as a rule, active = well fitted curve in the direction sought with a large enough effect; inconclusive = small, poorly fitted or top-dose-only effect, or another doubt; inactive = no such curve, though single readings can be large; an effect the other way counts as inactive or inconclusive. Unless noted, % is scaled to controls: 0 for no effect and ±100 for the full control effect.

What do the screens show for `O=C(c1cccc(Cl)c1)N1CCC(=O)N(C(COCc2cccc(Cl)c2)Cc2ccccc2)CC1` (configuration not stated)?
TDP1 cell noCPT: inconclusive; LDHA inh: 1.3; RORg inh: inconclusive; Gal4-VP16 FLuc: 0.1%; DT40 TDP1 CPT: inconclusive; IL1B secr inh: inconclusive

What do the screens show for `COc1ccc(NC(=O)c2c(NCc3cccs3)sc3c2CCCCC3)cc1`?
TDP1 cell noCPT: 9.2µM*; LDHA inh: 3.4; DT40 TDP1 CPT: 9.2µM*

How did O=C(COc1cc(F)ccc1[N+](=O)[O-])Nc1ccc(N2CCOCC2)cc1 do in these assays?
TDP1 cell noCPT: -0.3%; LDHA inh: -6.3; RORg inh: 7.2%; Gal4-VP16 FLuc: -10.6%; DT40 TDP1 CPT: -1.6%; IL1B secr inh: -24.2

How did CC(NC(=O)/C=C/c1ccc(Cl)cc1)c1ccc(NC(N)=O)cc1 (configuration not stated) do in these assays?
LDHA inh: -3.6

What do the screens show for `CCOc1ccc(N2C(=O)N(Cc3ccc(C)cc3C)c3ccccc3S2(=O)=O)cc1`?
TDP1 cell noCPT: 16.4µM*; LDHA inh: 1.2; DT40 TDP1 CPT: inconclusive

What do the screens show for `COc1ccc(OC)c(NC(=O)C2(C)CCN2Cc2ccccc2OC(F)F)c1` (configuration not stated)?
TDP1 cell noCPT: 16.4µM*; LDHA inh: -2.6; DT40 TDP1 CPT: inconclusive; IL1B secr inh: -17.0

Results for Nc1c(S(=O)(=O)c2ccccc2)c2nc3ccccc3nc2n1/N=C/c1cccc(O)c1 ?
TDP1 cell noCPT: 23.1µM*; LDHA inh: -1.6; RORg inh: -2.1%; Gal4-VP16 FLuc: -1.3%; DT40 TDP1 CPT: 14.6µM*; IL1B secr inh: -71.8*

Results for COc1ccc(NC(=O)Cn2ccc3cc(Cl)ccc32)cc1 ?
LDHA inh: -6.2

Results for Cc1cccc(NC(=O)CSc2nc(-c3cccc(C)c3)nc3c2Cc2c(CO)cnc(C)c2O3)c1 ?
TDP1 cell noCPT: -28.9%; LDHA inh: 4.7; DT40 TDP1 CPT: inconclusive

What do the screens show for `COc1ccccc1-c1nc2c(c(SCC(=O)Nc3ccc(C)c(C)c3)n1)Cc1c(CO)cnc(C)c1O2`?
TDP1 cell noCPT: 9.2µM*; LDHA inh: -3.8; DT40 TDP1 CPT: 16.4µM*

Results for Cc1ccc(CN(C)C(=O)CN2C(=O)NC3(CCCc4ccccc43)C2=O)c(C)c1 (configuration not stated) ?
TDP1 cell noCPT: 20.6µM*; LDHA inh: 0.2; DT40 TDP1 CPT: inconclusive; IL1B secr inh: -13.8

What do the screens show for `O=C(NC(c1ccc2c(c1)OCO2)c1ccccn1)C1CCN(CCOc2ccc(Cl)cc2Cl)CC1` (configuration not stated)?
TDP1 cell noCPT: inconclusive; LDHA inh: 0.4; DT40 TDP1 CPT: inconclusive; IL1B secr inh: inconclusive

What do the screens show for `O=C(c1cccc(S(=O)(=O)NCCOc2ccccc2)c1)N1CCN(c2ncccn2)CC1`?
TDP1 cell noCPT: 23.1µM*; LDHA inh: -4.7; RORg inh: inconclusive; Gal4-VP16 FLuc: -19.8%; DT40 TDP1 CPT: 25.9µM*; IL1B secr inh: 26.0

How did Cc1ccc(/C=N/NC(=O)CSc2nc3ccccc3s2)o1 do in these assays?
TDP1 cell noCPT: -12.7%; LDHA inh: -6.2; RORg inh: -32.6%; Gal4-VP16 FLuc: 4.1%; DT40 TDP1 CPT: 7.1%; IL1B secr inh: 13.7

How did Clc1ccc(CN(CC2CCCO2)C(c2cccs2)c2nnnn2C2CCCC2)cc1 (configuration not stated) do in these assays?
TDP1 cell noCPT: 6.51µM*; LDHA inh: -1.7; RORg inh: inconclusive; Gal4-VP16 FLuc: inconclusive; DT40 TDP1 CPT: 7.31µM*; IL1B secr inh: -21.7

What do the screens show for `CCCn1nc(C(=O)NC(C)c2ccc(S(N)(=O)=O)cc2)c2ccccc2c1=O` (configuration not stated)?
LDHA inh: 9.0

How did CCOC(=O)c1c(-c2ccccc2)csc1NC(=O)CSc1nc(N)cc(N)n1 do in these assays?
TDP1 cell noCPT: 8.2µM*; LDHA inh: -4.0; RORg inh: inconclusive; Gal4-VP16 FLuc: -17.6%; DT40 TDP1 CPT: inconclusive; IL1B secr inh: -9.9

How did COc1ccc(-c2nc(S(=O)(=O)c3ccccc3)c(N3CCCC3)o2)cc1 do in these assays?
TDP1 cell noCPT: -4.7%; LDHA inh: -4.3; DT40 TDP1 CPT: -0.7%; IL1B secr inh: 5.3

What do the screens show for `COCCNC(=S)NCc1ccc2[nH]c3c(c2c1)CCCC3`?
TDP1 cell noCPT: -26.1%; LDHA inh: 0.6; RORg inh: 20µM*; Gal4-VP16 FLuc: -73.6%; DT40 TDP1 CPT: -15.3%; IL1B secr inh: 12.5

How did COc1ccc(C(=O)NCC(c2ccc(Cl)cc2)N2CCCCC2)cc1 (configuration not stated) do in these assays?
TDP1 cell noCPT: 11.6µM*; LDHA inh: -1.7; DT40 TDP1 CPT: 14.6µM*

What do the screens show for `Cc1[nH][nH]c(=O)c1C(c1ccc(O)c([N+](=O)[O-])c1)c1c(C)[nH][nH]c1=O`?
TDP1 cell noCPT: inconclusive; LDHA inh: 7.1; RORg inh: -37.6%; Gal4-VP16 FLuc: -5.5%; DT40 TDP1 CPT: -27.4%; IL1B secr inh: -20.3

How did CC(CNC(=O)Cn1nc(C(N)=O)c2ccccc2c1=O)(c1ccccc1)c1ccccc1 do in these assays?
LDHA inh: 7.4

How did CCN(CC)CCCNC(=O)c1cc(-c2ccccc2)c(N2CCCCC2)s1 do in these assays?
TDP1 cell noCPT: 14.6µM*; LDHA inh: -5.9; RORg inh: -22.3%; Gal4-VP16 FLuc: 0.9%; DT40 TDP1 CPT: inconclusive; IL1B secr inh: -9.5

How did Cc1ccc(NC(=O)c2ccccc2-c2ccc(C(F)(F)F)cc2)cc1S(=O)(=O)N1CCOCC1 do in these assays?
TDP1 cell noCPT: 14.6µM*; LDHA inh: -1.5; RORg inh: 41.1%; Gal4-VP16 FLuc: -8.5%; DT40 TDP1 CPT: inconclusive; IL1B secr inh: -19.2

What do the screens show for `COC(=O)c1cc(C(=O)OC)cc(S(=O)(=O)N2CCCC2c2nc3ccccc3[nH]2)c1` (configuration not stated)?
LDHA inh: 9.9

Screens: PubChem, National Center for Advancing Translational Sciences (NCATS)
